Experimental data published in PubChem BioAssay (NCI).
The panel holds about 83,000 compounds, 20% with a hit somewhere; the sample as a whole holds those more often.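 Cell lines were cultured in 96-well plates, exposed to a single compound concentration, and assessed for percent growth 48 hours later.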 Values without a mark were called inactive. Active and inactive are the calls of the source. Rule for the calls: active = growth percent below 10; inactive = the rest.

How the values were obtained:
Experiment in all cases: NCI-60 one-dose screen, 48 h (100 = growth as untreated, 0 = no growth, -100 = all killed)
Conditions in all cases: 10 µM unless noted
EKVX NSCLC = tested on: EKVX NSCLC
SN12C renal = tested on: SN12C renal
UO-31 renal = tested on: UO-31 renal
ACHN renal = tested on: ACHN renal
CAKI-1 renal = tested on: CAKI-1 renal
A498 renal = tested on: A498 renal
CCRF-CEM leukemia = tested on: CCRF-CEM leukemia
MOLT-4 leukemia = tested on: MOLT-4 leukemia
SR leukemia = tested on: SR leukemia
RPMI-8226 leukemia = tested on: RPMI-8226 leukemia
OVCAR-8 ovarian = tested on: OVCAR-8 ovarian
OVCAR-5 ovarian = tested on: OVCAR-5 ovarian
OVCAR-4 ovarian = tested on: OVCAR-4 ovarian
SK-OV-3 ovarian = tested on: SK-OV-3 ovarian
IGROV1 ovarian = tested on: IGROV1 ovarian
OVCAR-3 ovarian = tested on: OVCAR-3 ovarian
HS 578T breast = tested on: HS 578T breast
NCI/ADR-RES ovarian = tested on: NCI/ADR-RES ovarian
T-47D breast = tested on: T-47D breast

| SMILES | growth (EKVX NSCLC) | growth (SN12C renal) | growth (UO-31 renal) | growth (ACHN renal) | growth (CAKI-1 renal) | growth (A498 renal) | growth (CCRF-CEM leukemia) | growth (MOLT-4 leukemia) | growth (SR leukemia) | growth (RPMI-8226 leukemia) | growth (OVCAR-8 ovarian) | growth (OVCAR-5 ovarian) | growth (OVCAR-4 ovarian) | growth (SK-OV-3 ovarian) | growth (IGROV1 ovarian) | growth (OVCAR-3 ovarian) | growth (HS 578T breast) | growth (NCI/ADR-RES ovarian) | growth (T-47D breast) |
| --- | --- | --- | --- | --- | --- | --- | --- | --- | --- | --- | --- | --- | --- | --- | --- | --- | --- | --- | --- |
| CS(=O)(=O)c1ccc(-c2nc3ccccn3c2/C=N/Nc2nc(-c3ccc(Br)cc3)cs2)cc1 | 97.8% | 103% | 84.8% | 103% | 96.9% | 78% | 90.8% | 94% | 95.1% | 94.1% | 99.1% | 110% | 107% | 140% | 111% | 139% | 112% | 107% | 94% |
| OC1CCN(CCCOc2c3ccccc3nc3c2oc2ccccc23)CC1 | -13.7% (active) | -1.2% (active) | -34.4% (active) | -39% (active) | -36.7% (active) | -78.8% (active) | 6.02% (active) | 3.82% (active) | -3.77% (active) | -24% (active) | -44.9% (active) | -8.63% (active) | 4.9% (active) | -10.8% (active) | -37.2% (active) | -18.7% (active) | 8.94% (active) | -17.9% (active) | 1.32% (active) |
| CN1C(=O)N(c2ccccc2)C2N=C(N/N=C/c3ccccc3)SC21 (stereo not given) | 53.4% | 38.5% | 47.4% | 49.1% | 41.9% | -18.8% (active) | 17.1% | 25.5% | 13.6% | 22.5% | 25.7% | 35.1% | 68.3% | 37.1% | 38.2% | 13.2% | 2.36% (active) | 30.7% | 32.6% |
| Clc1ccc2oc3c(OCCCn4ccnc4)c4ccccc4nc3c2c1 | 71.9% | 56.3% | 43.9% | 34.8% | 38.5% | 8.47% (active) | 59.6% | 24.7% | 32.5% | 67% | 44.3% | 73.5% | 74.5% | 112% | 55% | 101% | 87.8% | 56.4% | 74.6% |
| O=C1/C(=C/C2=Cc3ccccc3OC2)SC(=S)N1c1ccc(F)cc1 | 94.7% | 93% | 86.3% | 76% | 90.6% | 71.6% | 109% | 108% | 97.2% | 104% | 105% | 100% | 96.1% | 108% | 95.9% | – | 99.2% | 108% | 87.7% |
| CN(C)CCCNc1c2ccccc2nc2c1oc1ccc(Cl)cc12 | 43.5% | 26.6% | 39.5% | 17.5% | 21.4% | 7.63% (active) | 24.1% | 3.74% (active) | -30.8% (active) | 14.4% | 25.4% | 51.6% | 50.6% | 57.6% | 25.8% | 63.5% | 47.7% | 22% | 63.7% |
| N/C(=N\c1nc2c(Br)cccc2s1)C(Br)Br | 16.4% | 18% | 4.29% (active) | -40.4% (active) | -19.6% (active) | 0.53% (active) | -1.73% (active) | -2.89% (active) | -24% (active) | -16.5% (active) | -18% (active) | 8.49% (active) | 43.2% | – | -67.6% (active) | -27.4% (active) | 6.83% (active) | 6.58% (active) | 33.1% |
| CN(C)CCCOc1c2ccc(Cl)cc2nc2c1oc1ccccc12 | -41.6% (active) | 18% | -51.9% (active) | -6.02% (active) | 1.08% (active) | -91.8% (active) | 0.191% (active) | -17% (active) | -34.2% (active) | -22.1% (active) | -17.8% (active) | 4.62% (active) | 1.72% (active) | -8.76% (active) | -8.93% (active) | -10.4% (active) | 5.22% (active) | 3.15% (active) | 13.5% |
